HPGD block = blocks human HPGD enzyme activity; actives 4.3% (n = 150,000); purified HPGD, NADH fluorescence kinetic, PGE2 substrate; Potency, µM, hits mostly inhibitors; P15428
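20 nM HPGD preincubated 15 min at room temperature with compound in 50 mM Tris-HCl pH 8, 0.01% Tween 20. Started with 1 mM NAD+ and 30 uM prostaglandin E2; NADH fluorescence (360/450 nm) read 5 times over 30-s intervals, last minus first.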
PNC assembly inh = blocks assembly of the perinucleolar compartment. PC3M PTB-GFP, PNC prevalence imaging, 16 h; hits give low values. activity change (PNC), negative = inhibition, % at 10 µM. actives 3.1% (n = 140,000). AID 2417;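 active = readout at or below -70, meaning at least 70% loss of cells showing the perinucleolar compartment, a nuclear body marking cancer cells; inconclusive = readout between -30 and a set limit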
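Compounds are pinned in duplicate onto adhered PC3M cells stably expressing GFP-tagged PTB and incubated 16 h at 37 C. Cells are then fixed, nuclei stained with Hoechst, and PNC-positive cells counted.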
ALDH1A1 block = blocks purified human ALDH1A1 activity | Purified ALDH1A1, NADH fluorescence, propionaldehyde substrate | Potency, µM (series often up to 75.3 µM), usual class: inhibitors | actives 7.3% (n = 220,000)
Target sequence (P00352 whole entry, looked up): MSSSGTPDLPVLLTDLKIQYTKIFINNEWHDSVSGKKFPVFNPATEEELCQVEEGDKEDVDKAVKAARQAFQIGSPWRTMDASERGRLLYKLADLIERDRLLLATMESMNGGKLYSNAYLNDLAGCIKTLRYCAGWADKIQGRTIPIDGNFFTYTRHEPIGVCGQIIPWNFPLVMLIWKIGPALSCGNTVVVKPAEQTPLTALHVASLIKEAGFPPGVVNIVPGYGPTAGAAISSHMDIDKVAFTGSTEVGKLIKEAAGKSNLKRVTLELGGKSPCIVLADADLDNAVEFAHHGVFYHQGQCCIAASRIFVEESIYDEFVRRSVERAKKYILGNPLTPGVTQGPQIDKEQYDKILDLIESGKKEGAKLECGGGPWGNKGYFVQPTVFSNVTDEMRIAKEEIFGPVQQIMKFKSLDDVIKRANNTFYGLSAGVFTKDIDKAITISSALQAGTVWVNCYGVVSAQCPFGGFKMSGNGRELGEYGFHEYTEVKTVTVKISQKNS
Large screens that a line does not name were inactive. Hits are enriched below; roughly 11% of the tested compounds scored in any of these assays. Unless noted, calls follow the shape of the dose curve; as a rule, active = well fitted inhibition curve with a large enough effect (not every such curve was filed as active); inconclusive = small, poorly fitted or top-dose-only effect, or another doubt; inactive = no such curve, though single readings can be large or run the other way.

O=C(COC(=O)CCN1C(=O)c2ccccc2C1=O)Nc1ccc(S(=O)(=O)N2CCCC2)cc1	ALDH1A1 block 5µM
COc1cccc(/C=N/N2C(=O)NC3(CCCCC3)C2=O)c1O	ALDH1A1 block inconclusive
Cc1cc(C)c(-c2csc(NC(=O)c3n[nH]c(=O)c4ccccc34)n2)c(C)c1	PNC assembly inh -89
Oc1ccc(Br)cc1C=Nc1ccc2c3c(cccc13)CC2	HPGD block inconclusive, PNC assembly inh -98, ALDH1A1 block inconclusive
COc1ccccc1Nc1nnc(SCC2CCCCO2)s1 (configuration not stated)	ALDH1A1 block 32µM (no result: HPGD block, PNC assembly inh)
COc1ccc(/C=N/NC(=O)C2(C)NC(C)(C)Cc3ccccc32)cc1 (configuration not stated)	none (no result: HPGD block, PNC assembly inh)
CCCCCCCCCCCCCCCC(N)=O	none (no result: PNC assembly inh)
CC(=O)/C(C#N)=C1\NC(=O)C(Cc2ccccc2Cl)S1 (configuration not stated)	HPGD block inconclusive
CCOC(=O)C1CCCN(CCC(=O)Nc2ccc(C)cc2)C1 (configuration not stated)	none
CC(C)(C)C(=O)OCCNc1nc(-c2ccccc2)nc2ccccc12	none
CCOc1cc(/C=C2/C(=O)ON=C2C)ccc1OCc1ccccc1	none (no result: HPGD block, PNC assembly inh)
O=C(c1cccc(C(F)(F)F)c1)N1CCN(c2cc(=O)[nH]nc2-c2ccccc2)CC1	ALDH1A1 block 3µM
CC1CCN(C(c2cccs2)c2nnnn2Cc2ccccc2)CC1 (configuration not stated)	ALDH1A1 block 2µM
COc1ccccc1C(=O)NCc1ccc2c(c1)OCO2	HPGD block 14µM, PNC assembly inh inconclusive
FC(F)(F)c1ccc(CN2C[C@@H]3C(c4ccc(C(F)(F)F)cc4)C4(c5ccccc5)CC3(C4)[C@H]2c2ccccc2)cc1 (some centres not stated)	none (no result: PNC assembly inh)
Cc1cc(C)c2[nH]c(=O)c(CN(Cc3ccc4c(c3)OCO4)Cc3nnnn3C3CCCC3)cc2c1	ALDH1A1 block inconclusive
c1ccc(NN(Cc2cnccn2)c2ccccc2)cc1	none (no result: PNC assembly inh)
N#Cc1ccccc1-c1ccc2ncnc(NC3CC3)c2c1	none (no result: HPGD block, PNC assembly inh)
CCC(C)n1c(=S)[nH]c2ccccc2c1=O (configuration not stated)	none (no result: HPGD block, PNC assembly inh)
Cc1ccc(CNC(=O)C2CCN(S(=O)(=O)N3CCC4(CC3)OCCO4)CC2)cc1	none
O=C(O)CN1C(=O)C2C3CC(C2C1=O)C1C(c2ccccc2)c2sc(=O)[nH]c2SC31 (configuration not stated)	none
CCOC(=O)c1c(NC(=O)Cn2nnc(-c3ccc(Cl)cc3)n2)sc(CC)c1C	ALDH1A1 block inconclusive
COc1ccc(CCNC(=O)Cc2ccc([N+](=O)[O-])cc2)cc1OC	none (no result: HPGD block, PNC assembly inh)
CCOC(=O)c1c(C)[nH]c(C2=NNC(=Nc3ccccc3)SC2)c1C	ALDH1A1 block 13µM (no result: HPGD block)
CC(C)c1nnc(NC(=O)C2CCCN2C(=O)Nc2ccccc2[N+](=O)[O-])s1 (configuration not stated)	none (no result: HPGD block, PNC assembly inh)
CCN1C(=O)/C(=C\N2CCCCCC2)SC1=S	ALDH1A1 block inconclusive (no result: HPGD block)
O=C(NC1CCCCCCC1)C1CCC(CNc2c(N3CCCC3)c(=O)c2=O)CC1 (configuration not stated)	HPGD block 4µM, PNC assembly inh -119, ALDH1A1 block inconclusive
COC(=O)c1ccc(NC(CC(C)C)C(=O)OC)c([N+](=O)[O-])c1 (configuration not stated)	PNC assembly inh -119.3
Cc1sc2ncnc(SCC(=O)Nc3nc(-c4ccc(F)c(F)c4)cs3)c2c1C	none (no result: HPGD block, PNC assembly inh)
NCC[C@H](N)C(=O)O	none (no result: PNC assembly inh)
COc1ccc(C(=NNc2ccccc2C(=O)O)c2ccc(OC)cc2)cc1	PNC assembly inh inconclusive, ALDH1A1 block inconclusive
O=C(CSc1ccc(-c2cccs2)nn1)N1CCCCC1	HPGD block 3.55µM, ALDH1A1 block inconclusive
Cc1sc(NC(=O)C2CCCCC2C(=O)O)c(C(N)=O)c1-c1ccccc1 (configuration not stated)	none
CCOc1ccccc1NC(=O)COC(=O)Cc1ccc(-c2ccccc2)cc1	ALDH1A1 block inconclusive
CS(=O)(=O)N(CC(=O)N1CCN(c2ccccc2F)CC1)C1CCCCC1	PNC assembly inh -88, ALDH1A1 block 7.9µM
CN(C)c1cc[n+](/C(C(=S)Nc2ccc(SC(F)F)cc2)=C(/[O-])c2ccccc2)cc1	none (no result: HPGD block, PNC assembly inh)
COC(=O)CCC/C=C1\SC[C@@H](NC(=O)c2ccccc2)C1NC(C)=O (some centres not stated)	none
O=C(CSc1nc2[nH]ncc2c(=O)[nH]1)c1ccc(Cl)cc1	ALDH1A1 block 2.5µM (no result: HPGD block, PNC assembly inh)
COC(=O)N1c2ccccc2C23[C@@H]4CN5CCC[C@]6(CCC12C(O)(C6)C4=O)[C@H]53	none (no result: PNC assembly inh)
CNC1C(O)C(O[C@H]2C(O)[C@@H](OC3OC(CN)=CCC3N)[C@H](N)C[C@@H]2N)OC[C@]1(C)O (some centres not stated)	none (no result: PNC assembly inh)
O=C(COC(=O)c1ccccc1)NCC1CCCO1 (configuration not stated)	none
Cc1cccc(N=Nc2c(C)nn(-c3ccccc3)c2N)c1C	HPGD block 15.8µM, PNC assembly inh -134.0
COc1cc(-c2csc(C)n2)ccc1O	none
CC1CCCC(NC(=O)COC(=O)c2ccc(N(C)C)cc2)C1C (configuration not stated)	HPGD block inconclusive
CCOC(=O)N1CCN(Cc2nc(-c3cccs3)no2)CC1	none (no result: HPGD block, PNC assembly inh)
CC(C)N(Cc1nnc(-c2ccccc2Cl)o1)C(=O)c1cccc(C#N)c1	ALDH1A1 block 6.3µM
NC(=S)NNC(=O)Nc1ccc(Cl)c(Cl)c1	ALDH1A1 block 28µM
CC/C=C\C/C=C\C/C=C\CCCCCCCCCC(=O)O	none (no result: PNC assembly inh)
CC1=NN(c2ccc(Cl)cc2)C(=O)C1C(c1ccccc1O)c1c(C)[nH]n(-c2ccc(Cl)cc2)c1=O (configuration not stated)	HPGD block 7.9µM, ALDH1A1 block 7.5µM
Cc1cc(C(=O)CSc2nnnn2-c2ccccc2)c(C)n1-c1ccc2c(c1)OCO2	ALDH1A1 block 0.251µM
COC(=O)C1=CO[C@@H](O[C@H]2OC(CO)C(O)C(O)C2O)C2C1CC(O)C2C (some centres not stated)	none (no result: PNC assembly inh)
O=C(Nc1ccc(N2CCCC2)c(Cl)c1)c1ccc([N+](=O)[O-])cc1	none
COc1ccc(-c2nnc3n2-c2ccccc2SC3)cc1OC	HPGD block 35µM, PNC assembly inh inconclusive, ALDH1A1 block 16µM
O=C(NC1CCCCCC1)C(=S)N1CCOCC1	ALDH1A1 block 10µM (no result: HPGD block, PNC assembly inh)

Screens deposited in PubChem by National Center for Advancing Translational Sciences (NCATS).
